Here are results for nine compounds from PubChem BioAssay (NCI).

Test [1] in a line: NCI Yeast Anticancer Drug Screen. Data for the rad50 strain (AID 155).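 Note: 0% = growth of vehicle-only cultures of the same strain.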 To be noted: S. cerevisiae rad50 strain growth inhibition, stronger effect = higher value. The essentials: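 Genetically altered yeast (DNA repair pathway); compound treatment; growth inhibition vs vehicle ctrl.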
The nature of test [2]: NCI Yeast Anticancer Drug Screen. Data for the mec2-1 strain (AID 157). The note with it: S. cerevisiae mec2-1 strain, stronger effect = higher value. The gist of the method:
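Cells of the genetically defined mec2-1 yeast strain are incubated with test compound. Inhibition of growth is calculated against vehicle-treated controls.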

The nature of test [3]: NCI Yeast Anticancer Drug Screen. Data for the sgs1 mgt1 strain (AID 161).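 Note: 0% = growth of cultures given vehicle only.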 The note with it: S. cerevisiae sgs1 mgt1 strain, stronger effect = higher value. The essentials: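 Test agents were incubated with a DNA-repair-mutant yeast strain. Growth was then read and compared against vehicle-treated controls.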
Test [4] in a line: NCI Yeast Anticancer Drug Screen. Data for the cln2 rad14 strain (AID 165).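 Note: 0% = growth equal to vehicle treated cultures.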 To be noted: S. cerevisiae cln2 rad14 strain, stronger effect = higher value. The essentials: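 The screen exposed genetically defined yeast (cln2 rad14) to test compounds and scored growth inhibition relative to vehicle-treated controls.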
A short description of test [5]: NCI Yeast Anticancer Drug Screen. Data for the bub3 strain (AID 167). The note with it: S. cerevisiae bub3 mutant strain, stronger effect = higher value. The gist of the method:
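Yeast carrying a defined mutation is treated with each compound, and growth is compared with that of vehicle-exposed cells to give inhibition.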

The nature of test [6]: NCI Yeast Anticancer Drug Screen. Data for the mlh1 rad18 strain (AID 175). The note with it: S. cerevisiae mlh1 rad18 strain growth inhibition, stronger effect = higher value. The gist of the method:
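Compound-treated yeast growth, normalised to vehicle controls. Strain bears defined DNA repair mutations.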

The mark [7] stands for this setting: at 5.0 µM (retest, dose inferred, filed as 0.5).
The mark [8] stands for this setting: at 50.0 µM (retest, dose inferred, filed as 5.0).

Structures are written as SMILES. This is part of a sample that, as a whole, favours compounds with a hit. Of some 79,000 tested, about 15% had one in any assay. A number with no mark means an inactive call. The source made the active and inactive calls. Cut-off read from the data, not from the text of the source: active = growth inhibition above about 70%; inactive = the rest.

For `CCCCCc1[nH]nc(C(=O)OC)c1N=NN1CCOCC1`, the growth inhibition in test [1] (setting [7]) was 43%; in test [1] (setting [8]) it was 98% (active); in test [1] (at 50.0 µM) it was 99.2% (active); in test [2] (setting [7]) it was 91% (active); in test [2] (setting [8]), 99% (active); in test [2] (at 50.0 µM), 99.6% (active). Moreover, the growth inhibition in test [3] (setting [7]) is 62%; in test [3] (setting [8]), 99% (active); in test [3] (at 50.0 µM), 99.5% (active); in test [4] (setting [7]), 68%; in test [4] (setting [8]) it was 99% (active); in test [4] (at 50.0 µM) it was 99.5% (active). The growth inhibition in test [5] (setting [7]) is 81% (active); in test [5] (setting [8]), 99% (active); in test [5] (at 50.0 µM), 99.4% (active); in test [6] (setting [7]), 89% (active); in test [6] (setting [8]), 99% (active); in test [6] (at 50.0 µM), 99.5% (active).

As to `N#C/C(=C/c1ccccc1B(O)O)C(=O)O`, the growth inhibition is -151% in test [1] (setting [7]); -5% in test [1] (setting [8]); 71.4% (active) in test [1] (at 50.0 µM); -49% in test [2] (setting [7]); -36% in test [2] (setting [8]); 17% in test [2] (at 50.0 µM). Also, the growth inhibition in test [3] (setting [7]) was -61%; in test [3] (setting [8]) it was -40%; in test [3] (at 50.0 µM) it was 31.3%; in test [4] (setting [7]), -62%; in test [4] (setting [8]), -58%; in test [4] (at 50.0 µM), 13.1%. The growth inhibition in test [5] (setting [7]) was -77%; in test [5] (setting [8]), -96%; in test [5] (at 50.0 µM), -8.9%; in test [6] (setting [7]), -140%; in test [6] (setting [8]), -65%; in test [6] (at 50.0 µM), 65.8%.

For `COc1ccc2c(c1OC)OCC2C` (configuration not stated), the growth inhibition was 3% in test [1] (setting [7]); 68% in test [1] (setting [8]); 86.5% (active) in test [1] (at 50.0 µM); 0% in test [2] (setting [7]); 38% in test [2] (setting [8]); 71% (active) in test [2] (at 50.0 µM). In addition, the growth inhibition was 1% in test [3] (setting [7]); 56% in test [3] (setting [8]); 37.6% in test [3] (at 50.0 µM); -4% in test [4] (setting [7]); 57% in test [4] (setting [8]); 57.4% in test [4] (at 50.0 µM). For the same compound, the growth inhibition in test [5] (setting [7]) was 2%; in test [5] (setting [8]), 71% (active); in test [5] (at 50.0 µM), 87.1% (active); in test [6] (setting [7]) it was -4%; in test [6] (setting [8]), 67%; in test [6] (at 50.0 µM), 43.2%.

In the case of `CC(=O)Oc1cc(OC(C)=O)c2cc(Br)ccc2c1OC(C)=O`, the growth inhibition is -5% in test [1] (setting [7]); 63% in test [1] (setting [8]); 87.5% (active) in test [1] (at 50.0 µM); 3% in test [2] (setting [7]); 47% in test [2] (setting [8]); 72.8% (active) in test [2] (at 50.0 µM). In addition, the growth inhibition in test [3] (setting [7]) is -19%; in test [3] (setting [8]) it was 67%; in test [3] (at 50.0 µM), 62.8%; in test [4] (setting [7]), 0%; in test [4] (setting [8]), 37%; in test [4] (at 50.0 µM), 70.2% (active). Besides, the growth inhibition is 0% in test [5] (setting [7]); 65% in test [5] (setting [8]); 94.1% (active) in test [5] (at 50.0 µM); 5% in test [6] (setting [7]); 69% in test [6] (setting [8]); 90.7% (active) in test [6] (at 50.0 µM).

Consider `CC(C)N(CC(=O)c1ccc2cc(Cl)c3ccccc3c2c1)C(C)C`, for which the growth inhibition in test [1] (setting [7]) is 20%; in test [1] (setting [8]), 97% (active); in test [1] (at 50.0 µM), 99% (active); in test [2] (setting [7]) it was 34%; in test [2] (setting [8]), 98% (active); in test [2] (at 50.0 µM) it was 98.6% (active). The growth inhibition in test [3] (setting [7]) is 79% (active); in test [3] (setting [8]), 98% (active); in test [3] (at 50.0 µM), 98.8% (active); in test [4] (setting [7]), 8%; in test [4] (setting [8]), 98% (active); in test [4] (at 50.0 µM), 98.2% (active). Also, the growth inhibition is 32% in test [5] (setting [7]); 97% (active) in test [5] (setting [8]); 98.5% (active) in test [5] (at 50.0 µM); 39% in test [6] (setting [7]); 98% (active) in test [6] (setting [8]); 98.5% (active) in test [6] (at 50.0 µM).

Regarding `CCCCCCCCCCCCCCOS(=O)(=O)O`, the growth inhibition is 26% in test [1] (setting [7]); 99% (active) in test [1] (setting [8]); 99.5% (active) in test [1] (at 50.0 µM); -27% in test [2] (setting [7]); 73% (active) in test [2] (setting [8]); 99.7% (active) in test [2] (at 50.0 µM). The growth inhibition in test [3] (setting [7]) is -1%; in test [3] (setting [8]), 100% (active); in test [3] (at 50.0 µM), 99.6% (active); in test [4] (setting [7]), 8%; in test [4] (setting [8]) it was 61%; in test [4] (at 50.0 µM), 99.6% (active). Besides, the growth inhibition in test [5] (setting [7]) is -9%; in test [5] (setting [8]), 35%; in test [5] (at 50.0 µM), 99.7% (active); in test [6] (setting [7]), 12%; in test [6] (setting [8]) it was 98% (active); in test [6] (at 50.0 µM), 99.5% (active).

Consider `O=c1oc2ccccc2c(O)c1C1=N/C(=N/N=C/c2ccc(Cl)cc2)SC1`, for which the growth inhibition is -6% in test [1] (setting [7]); 97% (active) in test [1] (setting [8]); 64.2% in test [1] (at 50.0 µM); -3% in test [2] (setting [7]); 98% (active) in test [2] (setting [8]); 30.7% in test [2] (at 50.0 µM). For the same compound, the growth inhibition was -3% in test [3] (setting [7]); 97% (active) in test [3] (setting [8]); 4.05% in test [3] (at 50.0 µM); 0% in test [4] (setting [7]); 95% (active) in test [4] (setting [8]); 50.2% in test [4] (at 50.0 µM). Besides, the growth inhibition is -1% in test [5] (setting [7]); 97% (active) in test [5] (setting [8]); 98.5% (active) in test [5] (at 50.0 µM); 1% in test [6] (setting [7]); 97% (active) in test [6] (setting [8]); 47.2% in test [6] (at 50.0 µM).

For `Cc1ccc(OS(=O)(=O)c2ccc(Br)cc2)cc1`, the growth inhibition in test [1] (setting [7]) was 2%; in test [1] (setting [8]), 5%; in test [1] (at 50.0 µM), -6%; in test [2] (setting [7]) it was -16%; in test [2] (setting [8]), 10%; in test [2] (at 50.0 µM), 0.05%. In addition, the growth inhibition is 8% in test [3] (setting [7]); 19% in test [3] (setting [8]); -3.65% in test [3] (at 50.0 µM); 9% in test [4] (setting [7]); 6% in test [4] (setting [8]); -1% in test [4] (at 50.0 µM). For the same compound, the growth inhibition in test [5] (setting [7]) is 16%; in test [5] (setting [8]), 41%; in test [5] (at 50.0 µM) it was -7%; in test [6] (setting [7]), 3%; in test [6] (setting [8]) it was 31%; in test [6] (at 50.0 µM) it was 12.7%.

Take `C=Cc1nc(N)nc(-c2ccc(C)cc2)n1`: the growth inhibition in test [1] (setting [7]) is 7%; in test [1] (setting [8]), 91% (active); in test [1] (at 50.0 µM) it was 92.3% (active); in test [2] (setting [7]), 12%; in test [2] (setting [8]), 94% (active); in test [2] (at 50.0 µM), 91.3% (active). Further, the growth inhibition in test [3] (setting [7]) is 3%; in test [3] (setting [8]), 95% (active); in test [3] (at 50.0 µM) it was 92.6% (active); in test [4] (setting [7]), -8%; in test [4] (setting [8]), 74% (active); in test [4] (at 50.0 µM) it was 49.2%. Also, the growth inhibition in test [5] (setting [7]) was 6%; in test [5] (setting [8]), 93% (active); in test [5] (at 50.0 µM), 86% (active); in test [6] (setting [7]) it was 7%; in test [6] (setting [8]), 96% (active); in test [6] (at 50.0 µM), 95.2% (active).
